Results taken from the supplement of paper PMC3334620.
The full ranking holds about 33,000 sequences; the median of “E-score (-0.5 to 0.5)” is about -0.056, and the highest 2% start at about 0.38. This excerpt belongs to a sample that is enriched for the highest values.

molecular target: Stb4 (UniProt P50104); experiment: PBM E-score (8-mer binding enrichment) (E-score (-0.5 to 0.5)); higher = stronger / more preferred TF binding; conditions: protein concentration: 200 nM; construct: GST-DNA-binding domain
Experimental: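 Universal 'all 10-mer' protein binding microarrays (Agilent AMADID 015681) probed with GST-tagged S. cerevisiae TFs (full-length or DBD) made by in vitro transcription/translation (PURExpress), about 100-200 nM. Bound TF was detected with fluorescent anti-GST. Each ungapped 8-mer (which stands for itself and its reverse complement) is scored by the PBM enrichment score (E-score), a modified Wilcoxon-Mann-Whitney statistic from -0.5 to +0.5, computed with the Universal PBM Analysis Suite. Scale: above 0.35 generally sequence-specific binding.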

UniProt P50104, sequence (P50104 whole entry, the tested form may be a part): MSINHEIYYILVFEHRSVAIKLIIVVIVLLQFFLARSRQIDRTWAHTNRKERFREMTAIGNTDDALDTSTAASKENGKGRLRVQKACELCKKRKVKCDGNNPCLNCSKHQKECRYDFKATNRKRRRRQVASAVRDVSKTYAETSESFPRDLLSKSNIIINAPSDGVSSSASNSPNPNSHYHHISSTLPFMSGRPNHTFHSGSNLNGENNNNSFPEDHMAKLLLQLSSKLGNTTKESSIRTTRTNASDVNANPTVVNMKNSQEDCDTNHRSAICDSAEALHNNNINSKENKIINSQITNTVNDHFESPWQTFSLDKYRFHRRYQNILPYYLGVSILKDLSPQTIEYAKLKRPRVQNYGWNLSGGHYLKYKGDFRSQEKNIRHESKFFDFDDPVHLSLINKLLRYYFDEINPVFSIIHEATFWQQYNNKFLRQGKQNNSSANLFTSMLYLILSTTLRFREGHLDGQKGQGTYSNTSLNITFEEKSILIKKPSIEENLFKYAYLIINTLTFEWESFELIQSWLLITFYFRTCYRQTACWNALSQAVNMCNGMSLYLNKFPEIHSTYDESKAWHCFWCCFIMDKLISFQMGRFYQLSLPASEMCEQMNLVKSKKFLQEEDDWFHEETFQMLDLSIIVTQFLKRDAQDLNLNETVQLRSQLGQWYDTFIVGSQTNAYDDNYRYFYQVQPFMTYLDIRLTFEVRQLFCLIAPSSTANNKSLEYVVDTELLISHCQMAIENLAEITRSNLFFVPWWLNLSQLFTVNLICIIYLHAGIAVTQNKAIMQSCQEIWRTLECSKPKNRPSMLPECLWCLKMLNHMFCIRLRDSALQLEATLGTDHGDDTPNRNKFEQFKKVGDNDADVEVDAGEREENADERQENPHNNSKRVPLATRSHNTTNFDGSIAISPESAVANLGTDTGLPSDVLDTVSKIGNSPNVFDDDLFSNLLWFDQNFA

Sequence	PBM E-score
AGAGTGTA	-0.094
CGGAACAG	0.427
TCTCCAAA	-0.144
CACTCGGC	0.402
CATACCGA	0.287
CGGAATAA	0.384
CTCGGATC	0.481
AGTTCCAG	-0.136
AGTCCGGA	0.332
ACTACCCG	0.401
ACGTTCCA	-0.0774
ACCGGAGG	0.228
CCGAAGAA	0.402
ACTGCATA	-0.135
GTTTCCCA	-0.0576
CGGTCCGA	0.449
AGAGAACT	-0.114
AGGCGAAT	-0.189
CTATCTAC	-0.0208
GTCCATTA	-0.172
CTCAGATC	-0.103
ACCTTCGG	0.404
CACGGCTA	0.299
CCTTAGTC	-0.155
TCCTCCAA	-0.181

Sequence	PBM E-score
CTCTCGGA	0.452
ACTTATCT	-0.211
AACTCCGT	0.206
CCTATCCG	0.391
AATCCCGA	0.431
AAATTCCA	-0.0536
GAGCATCA	-0.181
GCCCTGCC	0.0895
TCGGTAAA	0.433
ATCTGCAT	-0.071
TAGTCGGA	0.405
AATAGTCT	-0.236
GTTCCCGA	0.419
ATCTATTA	0.0372
GGAAGTGA	0.245
CTTTCGTC	-0.0646
GCTCGGTA	0.416
ATTGACCC	0.0534
CGAGCTAC	0.0965
ATTCTCCG	0.264
AATCCGTA	0.12
AAGATGTG	-0.156
CACGGAAC	0.352
AGTATCTC	-0.0258
ATCGGGCA	0.125

Sequence	PBM E-score
CCTCTTAC	-0.274
CCGTCGTA	-0.0259
GCGGGTCA	0.0978
ATAAACCC	0.0851
AGGACCGC	-0.0222
ATTGAGAA	-0.0694
ATTGCCGG	0.301
ATGATCCA	-0.032
GCTCGTGA	-0.108
CAGAACTA	-0.0215
GATCGGCA	0.349
AAGGCGGG	-0.0393
CCTCGGCA	0.461
ACGGGTAA	0.328
ATTTCCTG	-0.0528
ATCGGCTC	0.279
CTCGGAGA	0.406
AGTCTAAC	-0.163
AGCCGCGG	0.315
AGATGAAG	-0.0847
ACACGAAG	0.00748
CTGGTGGC	-0.167
ATCTCGCC	0.0501
GTGTGAAC	0.0138
ATCTACCA	-0.135

Sequence	PBM E-score
AGGTCGCC	0.00267
ACGATCCA	-0.0732
CCCGGGTC	0.32
CGTTAGCA	-0.0245
GCACCATA	-0.021
ACCGGATA	0.388
AACCGAAG	0.362
CCGTCGGA	0.397
TAGGATCA	-0.0704
GTGAGTTA	-0.211
ACCAGCCG	0.256
ATCCGGAG	0.385
AATTTCGG	0.393
TAATCCCA	-0.0875
CCTTTTCC	0.0594
CGGAGCCG	0.352
TACTCGGA	0.409
GTTCCGTA	0.314
ATATCCGC	0.389
CCTTCCGA	0.451
CAGAGCGG	-0.0262
TTGCGAAA	0.116
ACGATTGG	-0.176
CCGAGGAA	0.387
CCTCCGGC	0.295

Sequence	PBM E-score
CGCTATAC	0.0197
ATTTTCCC	0.0682
CCGCCAAG	-0.059
TCTGCAAA	-0.122
CACCGAAC	0.224
GGTTCCCA	-0.0962
CATTTAGA	-0.00372
CGCGGATC	0.263
TATCCGAA	0.493
CGCTAGAA	-0.154
AGATCGAT	-0.16
AACTCATA	0.148
AGTCGGAG	0.226
ATAATCAT	-0.0964
CCAGTCCG	0.17
ACACTGCG	0.00398
CCGGTAAA	0.312
TTACGGAA	0.365
AGCAGCTG	-0.307
GACCCGAA	0.428
AGGAAGCA	-0.109
ACCTCGTG	-0.0555
ATTGCCGC	0.121
ACGTTCCC	0.11
TACTTCTA	-0.254

Sequence	PBM E-score
GCGTCTGA	-0.15
CAACTACG	-0.0502
AGCTAAGA	-0.055
CTTCCCGC	0.2
ACCCGGGT	0.41
CTGTGGGA	-0.145
AATCTCGT	-0.0273
CGGATCTC	0.3
AACCGAAC	0.356
ATTAACCG	0.413
CGGGTATA	0.418
AACATCGT	-0.0992
GCAGCCAA	-0.103
ATACCAGC	-0.121
ATTTCGCA	0.0506
ACCGAAGA	0.359
TATCCCCA	-0.185
CGGATAAC	0.452
CCGAACGA	0.379
ACAACCTC	-0.114
AAAGTTAG	-0.00674
ACCGGGAA	0.335
AAAGAGCT	-0.128
ATTCTCGC	-0.286
GGCGTCAC	-0.0997

Sequence	PBM E-score
AATCTAAG	-0.107
CACGGCCC	0.0623
CCTTTGTC	-0.141
AAACAGTT	-0.0803
CATCAACC	0.00345
CCGGGATA	0.292
GCGATTGA	-0.113
GCTCGGGA	0.464
TTAGACAA	-0.0136
AATCCGGG	0.306
CTAGATAC	0.0146
CTGCCGAC	0.331
TGGAACCA	0.0635
ATATCCGA	0.482
ATTCTCGG	0.425
GATTGCGC	-0.00733
GCCCAGGA	-0.0894
CCTCTGGC	0.0427
CCCTGTGC	-0.0934
CGGGCGAA	0.158
ACTTTCCC	0.121
CCGAAAGC	0.377
